# WRN inhibitor: WRN helicase (human) inhibition; Q14191; WRN helicase unwinding, fluorescent forked duplex, kinetic; Potency, µM (top dose mostly 114 µM), for the others: at the highest dose activity change, negative = inhibition, most hits filed as inhibitors; 360,000 tested, 0.46% active; AID 651768; further: potency means the concentration at half of the fitted maximal effect; on the % scale 0 is the no-effect control and ±100 the full control effect; nearly all actives have a fitted effect of over 55% in size
# Target sequence (Q14191 whole entry, looked up): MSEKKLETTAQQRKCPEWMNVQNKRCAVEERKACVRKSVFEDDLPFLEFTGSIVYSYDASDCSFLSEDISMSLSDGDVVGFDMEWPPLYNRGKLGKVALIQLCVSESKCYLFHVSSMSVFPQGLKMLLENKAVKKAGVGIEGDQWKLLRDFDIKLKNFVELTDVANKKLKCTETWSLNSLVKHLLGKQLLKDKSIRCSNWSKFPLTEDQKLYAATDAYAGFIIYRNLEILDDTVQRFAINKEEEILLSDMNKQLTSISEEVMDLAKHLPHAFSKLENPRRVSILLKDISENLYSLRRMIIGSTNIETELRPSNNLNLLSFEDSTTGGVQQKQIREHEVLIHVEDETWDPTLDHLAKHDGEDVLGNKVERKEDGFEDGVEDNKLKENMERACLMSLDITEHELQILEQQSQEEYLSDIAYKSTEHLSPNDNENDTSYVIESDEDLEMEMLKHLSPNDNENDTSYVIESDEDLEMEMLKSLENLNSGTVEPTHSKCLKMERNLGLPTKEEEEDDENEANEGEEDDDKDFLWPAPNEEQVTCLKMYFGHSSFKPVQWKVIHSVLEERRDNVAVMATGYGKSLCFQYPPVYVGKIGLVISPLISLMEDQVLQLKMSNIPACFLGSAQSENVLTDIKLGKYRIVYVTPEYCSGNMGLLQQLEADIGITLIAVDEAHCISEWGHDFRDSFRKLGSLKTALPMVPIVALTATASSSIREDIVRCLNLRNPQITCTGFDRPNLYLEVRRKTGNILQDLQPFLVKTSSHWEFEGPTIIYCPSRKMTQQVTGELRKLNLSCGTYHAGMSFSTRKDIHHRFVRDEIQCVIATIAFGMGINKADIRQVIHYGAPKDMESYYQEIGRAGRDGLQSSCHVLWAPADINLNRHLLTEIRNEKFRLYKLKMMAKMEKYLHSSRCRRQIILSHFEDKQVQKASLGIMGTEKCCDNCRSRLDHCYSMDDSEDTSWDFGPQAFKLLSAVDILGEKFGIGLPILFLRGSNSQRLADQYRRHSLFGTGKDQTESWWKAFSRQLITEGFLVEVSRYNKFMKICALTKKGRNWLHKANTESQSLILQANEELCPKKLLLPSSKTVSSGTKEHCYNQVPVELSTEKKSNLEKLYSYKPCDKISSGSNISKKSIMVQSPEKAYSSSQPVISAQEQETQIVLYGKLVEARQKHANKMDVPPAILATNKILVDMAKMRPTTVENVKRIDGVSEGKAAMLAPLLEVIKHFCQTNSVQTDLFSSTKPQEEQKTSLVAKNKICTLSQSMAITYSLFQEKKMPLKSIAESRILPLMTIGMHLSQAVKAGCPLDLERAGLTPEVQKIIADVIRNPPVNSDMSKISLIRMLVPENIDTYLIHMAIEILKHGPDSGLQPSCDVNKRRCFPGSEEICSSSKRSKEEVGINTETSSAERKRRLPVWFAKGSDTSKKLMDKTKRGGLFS
#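 Enzyme (20 nM final) and test compound sit together 15 min at room temperature before substrate addition. Substrate is a single-forked duplex oligonucleotide (100 nM) labelled with fluorophore and quencher, with 2 mM ATP; helicase unwinding raises red fluorescence, read kinetically.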
# FEN1 inh: inhibitors of human flap endonuclease 1 | Recombinant FEN1 flap cleavage, fluorescence, 15 min | Potency, µM (titrated, usually from 114 µM), without a hit: at the highest dose activity change, negative = inhibition, actives largely listed as inhibitors | 390,000 tested, 0.35% active | P39748; further: potency means the concentration at half of the fitted maximal effect; on the % scale 0 is the no-effect control and ±100 the full control effect; nearly all actives have a fitted effect of over 65% in size
#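 Potency values derive from four-parameter Hill fits of normalized qHTS data. The reaction used 10 nM FEN1 preincubated 15 min at room temperature with compound, then 50 nM DNA substrate, read at 0 and 15 min.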
# Pin1 inh: human Pin1 inhibition | Pin1 FP peptide displacement, HiFluor488, 10 min | Q13526 | AID 504891 | 390,000 tested, 0.009% active | Potency, µM (top dose mostly 115 µM), for inactives: at the top dose activity, negative = inhibition, most hits filed as inhibitors; active means well fitted inhibition curve with a large enough effect in the polarisation, with a control signal flat, not every such curve was filed as active; inconclusive means small, poorly fitted or top-dose-only effect, or effect the other way, or a change in a side signal; inactive means no such curve, though single readings can be large or run the other way; the % refers to the polarisation; further: potency means the concentration at half of the fitted maximal effect; on the % scale 0 is the no-effect control and ±100 the full control effect
# PI5P4K alpha inh: inhibitors of human PI5P4K alpha. P48426. PI5P4Kalpha enzyme, ADP-Glo luminescence, 60 min; stronger effect = lower value. max response, %. 330,000 tested, 1.2% active. AID 652105; active means max response of -50% or lower; inconclusive means between -30% and -50%; inactive means -30% or higher; further: value at the top dose of about 77 µM; on the % scale 0 is the no-effect control and ±100 the full control effect
#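 ADP-Glo luminescence end-point after a 60 min room-temperature kinase reaction. PI5P4Kalpha and substrate in HEPES pH 7.4 buffer with EGTA, 0.1% CHAPS and 5% DMSO; ATP at 5 microM final.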
# PGK inhibitor: T. brucei PGK inhibition | Potency, µM (top dose mostly 57.5 µM), without a hit: at the highest dose activity change, negative = inhibition, most hits filed as inhibitors | 380,000 tested, 0.043% active | PGK/GAPDH coupled, Kinase-Glo luminescence, 60 min | AID 602233; further: potency means the concentration at half of the fitted maximal effect; on the % scale 0 is the no-effect control and ±100 the full control effect; nearly all actives have a fitted effect of over 60% in size
#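 Recombinant glycosomal PGK reaction used 1,3-bisphosphoglycerate generated in-well by GAPDH (100nM final) in 100mM TEA pH 7.6, 5mM MgCl2, 0.01% Tween-20. After 60 minutes at room temperature, ATP was read by Kinase-Glo Plus luminescence end-point.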
# GRP78 ERSR act: ER stress response induction in glioma | Potency, µM, for inactives: at the top dose activation, hits mostly activators | 420,000 tested, 0.02% active | U87-MG GRP78 promoter luciferase reporter, 16 h; further: potency means the concentration at half of the fitted maximal effect; series mostly up to about 76 µM; % of control where 0% means no effect; nearly all actives have a fitted effect of over 35% in size
#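 ERSR induction read as luciferase luminescence (Bright-Glo, 10 min at room temperature) in stably transfected human U87-MG glioma cells exposed to compounds for 16 h, using GRP78 as sensor.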
# ADP-Glo counter: counter-screen for PI5P4K inhibitors: ADP-Glo detection interference, no enzyme | shares compounds with PI5P4K alpha inh | ADP-Glo detection counter-screen, luciferase luminescence, no enzyme | Potency, µM (doses to about 76.9 µM), without a hit: top-dose activity change, negative = inhibition, actives largely listed as inhibitors | 1,100 tested, under 10 active
# * = called active by the depositor; i = inactive; ? = inconclusive; / = no result shown; [ ] = dose if it differs, or a comment. In the library only some 1.3% were active in any assay of this set; here they are far more common. Unless noted, the call rests on the fitted dose curve; in most records, active means well fitted curve in the direction sought with a large enough effect; inconclusive means small, poorly fitted or top-dose-only effect, or another doubt; inactive means no such curve, though single readings can be large; an effect the other way counts as inactive or inconclusive.
SMILES,WRN inhibitor,FEN1 inh,Pin1 inh,PI5P4K alpha inh,PGK inhibitor,GRP78 ERSR act,ADP-Glo counter
COc1ccc(NS(=O)(=O)c2cccc(C(=O)NN=Cc3ccc(OC)cc3OC)c2)cc1,-17%,-3%,26%,0,4%,-3%,/
CCn1cc(C(=O)N2CCN(c3cccc(C)c3C)CC2)c(=O)c2ccc(C)nc21,?,-13%,?,-73*,-12%,-2%,-7%
COc1ccccc1NCCC(=O)OCC(=O)NCc1ccco1,?,-11%,?,-60*,?,-3%,0%
Cc1cc(C)n(-c2ccc(C(=O)NCC3Cc4cc(-c5cnccn5)ccc4O3)cc2)n1 (stereo not given),/,/,/,/,/,-2%,/
COc1ccccc1N1CCN(C(=O)c2ccc(C(C)(C)C)cc2)CC1,50µM*,6%,-19%,-62*,i,-17%,-6%
COc1ccc(/C=N/NC(=O)c2ccc(C)cc2)cc1CN1CCN(c2ccc(F)cc2)CC1,2%,-8%,-7%,-6,-10%,-2%,/
O=C1/C(=C\c2ccccn2)SC(=S)N1Nc1ncc(C(F)(F)F)cc1Cl,-12%,-20%,2%,/,-4%,0%,/
CC(C)Cc1ccc(CN2C(C)C(=O)N(Cc3cn(Cc4ccco4)nn3)CCS2(=O)=O)cc1 (stereo not given),-18%,/,/,-64*,/,2%,-4%
Cc1cc(C(=O)Nc2ccccc2-c2nc(CNC(=O)C3COc4ccccc4O3)c(C)o2)c(C)o1 (stereo not given),/,/,/,/,/,0%,/
O=C(CSC1=NCCS1)NCc1ccco1,3%,1%,2%,-54*,-9%,-2%,1%
COc1cccc(-c2ccc(O)c(CNCc3cccc(OC)c3OC)c2)n1,/,/,/,/,/,-3%,/
O=C(OCC(=O)N1CCCCCC1)c1ccc(Cl)c(S(=O)(=O)N2CCCC2)c1,-28%,2%,-4%,-61*,-1%,-6%,2%
O=C(O)C1Nc2c(Cl)cc(Cl)c(Cl)c2C2C=CCC12 (stereo not given),40µM*,35µM*,/,-76*,?,-4%,0%
Nc1c(C(=O)O)cnc2c(-c3ccc(Cl)cc3)cnn12,?,-17%,-1%,-84*,32µM*,2%,-1%
O=C(Oc1ccc2c(c1)OCO2)c1cc2c(s1)CCC2,?,?,/,-53*,?,-13%,-9%
CCCC1=NN2C(=N)/C(=C\c3cc(C)n(Cc4ccccc4)c3C)C(=O)N=C2S1,-5%,-4%,63%,1,-6%,-3%,/
CCCCC(OC(=O)CNC(=O)c1ccccc1)C(=O)Nc1cc(C(F)(F)F)ccc1Cl (stereo not given),/,/,2%,/,/,/,/
O=C(Oc1ccc2c(c1)O/C(=C\c1ccncc1)C2=O)c1cccs1,-14%,7%,?,?,i,-3%,/
COc1ccc(Br)cc1/C=C/C(=O)NC(=S)Nc1ccc(Cl)c(C(=O)O)c1,-5%[11.6 µM],?,-5%,-10,?,2%,/
CC(C)NC(=O)c1cn([C@H]2CC[C@@H](NC(=O)/C=C/c3cccs3)CC2)nn1,/,/,/,/,/,-2%,/
O=C(N/N=C/c1cccnc1)c1ccccc1NS(=O)(=O)c1cccs1,-19%,-2%,-4%,-4,4%,10%,/
O=C(O)C1Oc2ccccc2C1c1ccccc1 (stereo not given),0%,-13%,-6%,-5,-3%,0%,/
CCCCCCC[n+]1ccc(/C=C/c2c(C)[nH]c3ccccc23)cc1,/,?,/,/,/,-12%,/
O=C1CCC(C(=O)Nc2ccc([N+](=O)[O-])cc2)N1 (stereo not given),?,4%,?,-54*,-10%,-2%,-5%
Cc1ccc(NCC(=O)Nc2ccc(Br)cc2)cc1C,0%,20%,-1%,-3,1%,3%,6%
SMILES,WRN inhibitor,FEN1 inh,Pin1 inh,PI5P4K alpha inh,PGK inhibitor,GRP78 ERSR act,ADP-Glo counter
COc1ccc2[nH]c(=O)c(CN(Cc3nnnn3Cc3ccco3)C3CCCCC3)cc2c1,?,-13%,-3%,-59*,0%,0%,-4%
COc1ccc(NC(=O)c2cc(-c3ccco3)nc3ccccc23)cc1S(=O)(=O)N1CCOCC1,?,?,-19%,-59*,-8%,-3%,-10%
CN(C)c1cccc(N2CCN(c3nn4c(=O)c5ccccc5nc4s3)CC2)c1,/,/,3%,/,/,/,/
C1=C(c2ccc(-c3ccccc3)cc2)Nc2ncnn2C1c1ccco1 (stereo not given),-25%,-3%,?,-56*,-4%,8%,-11%
Cc1ccccc1CN1C(=O)C(C)Sc2ccc(-c3ccco3)cc21 (stereo not given),-20%,/,/,-54*,/,-3%,-4%
COc1cccc(C2c3c(ncn(-c4ccc(F)cc4)c3=N)Oc3ccc4ccccc4c32)c1 (stereo not given),/,/,8%,/,/,/,/
CC(C)C(=O)NCC1CCC2(CCN(Cc3ccc(-c4ccccc4Cl)o3)CC2)O1 (stereo not given),/,/,/,/,/,2%,/
c1ccc2c(CCNc3ncnc4nc[nH]c34)c[nH]c2c1,-4%,-14%,11%,/,i,-2%,-2%
COc1ccc(-c2csc(NC(=O)c3ccccc3F)c2C(=O)O)cc1,-13%,3%,1%,-51*,5%,4%,0%
CCCCCC(=O)Nc1cccc(C2=NOC3(C2)C[C@@H](C(N)=O)N(C(=O)c2cc([N+](=O)[O-])cc([N+](=O)[O-])c2)C3)c1 (stereo not given in full),-4%,-9%,1%,5,-13%,-3%,/
Cc1cc2nc(-c3ccco3)c(Cc3cccc(Cl)c3)n2c(C)c1Br,-5%,/,/,-56*,/,/,-1%
CC(C)C(NC(=O)c1ccccn1)c1nnc2n1CCN(Cc1ccc3ccccc3c1)CC2 (stereo not given),/,/,/,/,/,-2%,/
COCCCNc1ncnc2sc(C(=O)N3CCCCC3)c(C)c12,/,/,/,/,/,-5%,/
CCCCn1c(=O)[nH]c(=O)c2c1nc(-c1ccc(-c3ccccc3Br)o1)n2CC,-17%,-14%,20%,-53*,0%,-3%,-1%
CCC1CN(CCNC(=O)c2scc3c2OCCO3)Cc2cc(OC)ccc2O1 (stereo not given),/,/,/,/,/,-6%,/
CCOc1ccc(N=Cc2ccc([N+](=O)[O-])cc2)c(O)c1,1%,/,/,-13,-17%,-2%,/
Cc1ccc(/C=N/NC(=O)c2nnn(-c3nonc3N)c2CSc2ccccc2)o1,-14%,-1%,10%,-14,i,-5%,/
ClCc1cc2ccccc2nc1Cl,1%,2%,0%,1,i,-4%,/
CCOC(=O)c1ccc(N2CSC3=C(C#N)C(c4ccc(OC)cc4OC)CC(=O)N3C2)cc1 (stereo not given),-5%,?,9%,-26,0%,-2%,/
Cc1ccc(NC2Sc3ccccc3NC2=O)cc1 (stereo not given),3%,-2%,-2%,-63*,-7%,-10%,-1%
N#CC1=C2SCN(c3ccccc3)CN2C(=O)CC1c1cccs1 (stereo not given),-33%,-8%,-8%,-73*,1%,-5%,-8%
COc1ccc(CNC(=O)COC(=O)c2cc(-c3ccc(Cl)s3)nc3ccccc23)cc1,-11%,40%,?,9,i,-1%,/
COC(=O)C1CCN(Cc2ccc3c(c2)CN(C(=O)C(C)N2CCOCC2)CCO3)CC1 (stereo not given),/,/,/,/,/,-4%,/
